In article PMC11006913 one finds binding signal data, which are given here for 23 sequences.

Holding throughout (assay): PBM; 200 nM protein, PBS
Holding throughout (conditions): dsDNA, one strand shown

Assay [1] addresses HOXC10 (Homo sapiens, UniProt Q9NYD6 254-340).
Assay [2] addresses HOXC10 (Homo sapiens, UniProt Q9NYD6 254-340, K271E).
In assay [3] the target is ALX4 (Homo sapiens, UniProt Q9H161 200-286).
Assay [4] has as its target ALX3 (Homo sapiens, UniProt O95076 139-225, N203S).
The target of assay [5] is PRRX1 (Homo sapiens, UniProt P54821 80-166, F113S).
Assay [6] has as its target ALX4 (Homo sapiens, UniProt Q9H161 200-286, Q225E).
The target in assay [7] is PRRX1 (Homo sapiens, UniProt P54821 80-166).
For assay [8], the target named is VAX1 (Homo sapiens, UniProt Q5SQQ9 86-172).
For assay [9], the target named is VAX1 (Homo sapiens, UniProt Q5SQQ9 86-172, T142I).
Assay [10] concerns the target VAX1 (Homo sapiens, UniProt Q5SQQ9 86-172, K157R).
Assay [11] deals with T1, PAX4 (Homo sapiens, UniProt O43316 9-242, R200K).
T1 sequence: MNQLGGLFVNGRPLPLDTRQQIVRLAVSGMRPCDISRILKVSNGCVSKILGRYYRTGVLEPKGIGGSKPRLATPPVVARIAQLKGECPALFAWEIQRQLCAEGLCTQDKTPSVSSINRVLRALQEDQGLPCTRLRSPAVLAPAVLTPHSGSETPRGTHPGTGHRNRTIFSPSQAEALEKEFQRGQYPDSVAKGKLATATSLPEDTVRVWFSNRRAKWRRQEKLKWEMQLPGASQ

Assay [12] addresses T2, PAX4 (Homo sapiens, UniProt O43316 9-242).
T2 sequence: T1 sequence with K192R

The target in assay [13] is HOXB6 (Homo sapiens, UniProt P17509 132-218, K202E).
For assay [14], the target named is ALX3 (Homo sapiens, UniProt O95076 139-225, N203Q).
Assay [15] deals with T3, PAX4 (Homo sapiens, UniProt O43316 9-242, R200Q).
T3 sequence: T1 sequence with K192Q

Assay [16] addresses ALX1 (Homo sapiens, UniProt Q15699 118-204, L144R).
Assay [17] concerns the target T4, PAX4 (Homo sapiens, UniProt O43316 9-242, F177V).
T4 sequence: T1 sequence with F169V, K192R

Assay [18] has as its target ALX3 (Homo sapiens, UniProt O95076 139-225).
The target in assay [19] is T5, PAX4 (Homo sapiens, UniProt O43316 9-242, F177Y).
T5 sequence: T1 sequence with F169Y, K192R

The target in assay [20] is ALX3 (Homo sapiens, UniProt O95076 139-225, L168Q).
Assay [21] concerns the target ALX3 (Homo sapiens, UniProt O95076 139-225, L168V).
The target of assay [22] is T6, PAX4 (Homo sapiens, UniProt O43316 9-242, R227W).
T6 sequence: T1 sequence with K192R, R219W

Where a chain is given by its changes, count along the chain named.

Chain of ALX4 (Homo sapiens, UniProt Q9H161 200-286) (Q9H161 200-286): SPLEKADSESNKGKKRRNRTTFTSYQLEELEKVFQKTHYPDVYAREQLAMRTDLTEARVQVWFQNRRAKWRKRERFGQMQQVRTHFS
Chain of HOXC10 (Homo sapiens, UniProt Q9NYD6 254-340) (Q9NYD6 254-340): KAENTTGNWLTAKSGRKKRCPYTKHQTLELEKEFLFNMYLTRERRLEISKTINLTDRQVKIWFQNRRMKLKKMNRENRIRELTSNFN
Chain of HOXC10 (Homo sapiens, UniProt Q9NYD6 254-340, K271E) (Q9NYD6 254-340 K271E): as the sequence (Q9NYD6 254-340) above, with K18E counted along it
Chain of ALX3 (Homo sapiens, UniProt O95076 139-225, N203S) (O95076 139-225 N203S): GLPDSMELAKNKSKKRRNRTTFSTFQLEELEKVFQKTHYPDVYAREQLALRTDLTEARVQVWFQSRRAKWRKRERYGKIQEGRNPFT
Chain of ALX4 (Homo sapiens, UniProt Q9H161 200-286, Q225E) (Q9H161 200-286 Q225E): as the sequence (Q9H161 200-286) above, with Q26E counted along it
Chain of PRRX1 (Homo sapiens, UniProt P54821 80-166, F113S) (P54821 80-166 F113S): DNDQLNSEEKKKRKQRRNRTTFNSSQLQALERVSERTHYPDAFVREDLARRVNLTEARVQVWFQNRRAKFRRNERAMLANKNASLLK
Chain of VAX1 (Homo sapiens, UniProt Q5SQQ9 86-172, T142I) (Q5SQQ9 86-172 T142I): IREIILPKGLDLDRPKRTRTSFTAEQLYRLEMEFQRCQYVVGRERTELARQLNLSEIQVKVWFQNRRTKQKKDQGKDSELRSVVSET
Chain of HOXB6 (P17509 132-218 K202E): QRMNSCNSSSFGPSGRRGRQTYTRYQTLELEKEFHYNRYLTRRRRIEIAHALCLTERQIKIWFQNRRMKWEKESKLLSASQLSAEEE
Chain of ALX3 (Homo sapiens, UniProt O95076 139-225, N203Q) (O95076 139-225 N203Q): as the sequence (O95076 139-225 N203S) above, with S65Q counted along it
Chain of VAX1 (Homo sapiens, UniProt Q5SQQ9 86-172, K157R) (Q5SQQ9 86-172 K157R): as the sequence (Q5SQQ9 86-172 T142I) above, with I57T, K72R counted along it
Chain of ALX3 (Homo sapiens, UniProt O95076 139-225, L168Q) (O95076 139-225 L168Q): as the sequence (O95076 139-225 N203S) above, with L30Q, S65N counted along it
Chain of PRRX1 (Homo sapiens, UniProt P54821 80-166) (P54821 80-166): as the sequence (P54821 80-166 F113S) above, with S34F counted along it
Chain of ALX1 (Q15699 118-204 L144R): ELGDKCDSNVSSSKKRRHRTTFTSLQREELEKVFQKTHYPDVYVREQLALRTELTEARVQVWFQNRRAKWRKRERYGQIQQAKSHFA
Chain of ALX3 (Homo sapiens, UniProt O95076 139-225) (O95076 139-225): as the sequence (O95076 139-225 N203S) above, with S65N counted along it
Chain of VAX1 (Homo sapiens, UniProt Q5SQQ9 86-172) (Q5SQQ9 86-172): as the sequence (Q5SQQ9 86-172 T142I) above, with I57T counted along it
Chain of ALX3 (Homo sapiens, UniProt O95076 139-225, L168V) (O95076 139-225 L168V): as the sequence (O95076 139-225 N203S) above, with L30V, S65N counted along it

On to CACTGACG, for which the binding signal in assay [1] was 10 upbm affinity estimate (log intensity, higher = more binding, comparable within an allelic series); in [2], 10.1 upbm affinity estimate (log intensity, higher = more binding, comparable within an allelic series).

As to AAGCCTGG, the binding signal in assay [1] is 10.1 upbm affinity estimate (log intensity, higher = more binding, comparable within an allelic series); in [2] it was 10 upbm affinity estimate (log intensity, higher = more binding, comparable within an allelic series).

With ACGCGAGC, the binding signal in assay [1] is 10.1 upbm affinity estimate (log intensity, higher = more binding, comparable within an allelic series); in assay [2], 10.1 upbm affinity estimate (log intensity, higher = more binding, comparable within an allelic series).

In the case of AATGCTAT, the binding signal is 11 upbm affinity estimate (log intensity, higher = more binding, comparable within an allelic series) in assay [1] and 10.9 upbm affinity estimate (log intensity, higher = more binding, comparable within an allelic series) in assay [2].

Consider AATAATAG, for which the binding signal in assay [1] is 11.5 upbm affinity estimate (log intensity, higher = more binding, comparable within an allelic series); in assay [2], 11.2 upbm affinity estimate (log intensity, higher = more binding, comparable within an allelic series).

For ACGAAGCT, the binding signal was 10 upbm affinity estimate (log intensity, higher = more binding, comparable within an allelic series) in assay [1] and 10.1 upbm affinity estimate (log intensity, higher = more binding, comparable within an allelic series) in assay [2].

In the case of CTACTTAC, the binding signal in assay [3] is 9.76 upbm affinity estimate (log intensity, higher = more binding, comparable within an allelic series).

Turning to AGTTAGTG, the binding signal in assay [3] was 10.4 upbm affinity estimate (log intensity, higher = more binding, comparable within an allelic series).

TAACGAAA: the binding signal in assay [3] was 10.6 upbm affinity estimate (log intensity, higher = more binding, comparable within an allelic series).

As for CCACTAAC, in assay [3], the binding signal is 10 upbm affinity estimate (log intensity, higher = more binding, comparable within an allelic series).

For the sequence CTAGCCAG, the binding signal was 10.1 upbm affinity estimate (log intensity, higher = more binding, comparable within an allelic series) in [1] and 10.1 upbm affinity estimate (log intensity, higher = more binding, comparable within an allelic series) in assay [2].

Turning to TTAAATAA, the binding signal in assay [1] is 11.4 upbm affinity estimate (log intensity, higher = more binding, comparable within an allelic series); in assay [2], 11.1 upbm affinity estimate (log intensity, higher = more binding, comparable within an allelic series); in [4], 8.72 upbm affinity estimate (log intensity, higher = more binding, comparable within an allelic series).

Regarding GTCGGCGA, the binding signal in assay [3] was 8.22 upbm affinity estimate (log intensity, higher = more binding, comparable within an allelic series); in assay [5], 9.28 upbm affinity estimate (log intensity, higher = more binding, comparable within an allelic series); in [6] it was 8.22 upbm affinity estimate (log intensity, higher = more binding, comparable within an allelic series); in [7], 9.44 upbm affinity estimate (log intensity, higher = more binding, comparable within an allelic series).

Turning to AATCTCCA, in assay [3], the binding signal was 9.73 upbm affinity estimate (log intensity, higher = more binding, comparable within an allelic series).

With ATATTTAG, the binding signal in assay [3] was 10.9 upbm affinity estimate (log intensity, higher = more binding, comparable within an allelic series).

For CCGGGGAA, the binding signal in assay [1] was 9.93 upbm affinity estimate (log intensity, higher = more binding, comparable within an allelic series); in assay [2], 9.99 upbm affinity estimate (log intensity, higher = more binding, comparable within an allelic series); in [8], 7.17 upbm affinity estimate (log intensity, higher = more binding, comparable within an allelic series); in assay [9], 7.19 upbm affinity estimate (log intensity, higher = more binding, comparable within an allelic series); in assay [10], 7.27 upbm affinity estimate (log intensity, higher = more binding, comparable within an allelic series).

AATGGCCT: the binding signal in assay [3] is 10.3 upbm affinity estimate (log intensity, higher = more binding, comparable within an allelic series).

Consider ATTAATTC, for which the binding signal in assay [3] was 13.6 upbm affinity estimate (log intensity, higher = more binding, comparable within an allelic series); in [11], 11.9 upbm affinity estimate (log intensity, higher = more binding, comparable within an allelic series); in [5], 11.1 upbm affinity estimate (log intensity, higher = more binding, comparable within an allelic series); in assay [12], 12.5 upbm affinity estimate (log intensity, higher = more binding, comparable within an allelic series); in assay [13] it was 9.98 upbm affinity estimate (log intensity, higher = more binding, comparable within an allelic series); in assay [6] it was 12.7 upbm affinity estimate (log intensity, higher = more binding, comparable within an allelic series). Besides, the binding signal in assay [14] is 8.41 upbm affinity estimate (log intensity, higher = more binding, comparable within an allelic series); in assay [15], 12.1 upbm affinity estimate (log intensity, higher = more binding, comparable within an allelic series); in assay [16], 11.1 upbm affinity estimate (log intensity, higher = more binding, comparable within an allelic series); in assay [17], 10.7 upbm affinity estimate (log intensity, higher = more binding, comparable within an allelic series); in assay [18] it was 12.2 upbm affinity estimate (log intensity, higher = more binding, comparable within an allelic series); in assay [19] it was 11.2 upbm affinity estimate (log intensity, higher = more binding, comparable within an allelic series). Also, the binding signal was 10.2 upbm affinity estimate (log intensity, higher = more binding, comparable within an allelic series) in assay [20]; 9.68 upbm affinity estimate (log intensity, higher = more binding, comparable within an allelic series) in assay [21]; 11 upbm affinity estimate (log intensity, higher = more binding, comparable within an allelic series) in assay [22]; 8.51 upbm affinity estimate (log intensity, higher = more binding, comparable within an allelic series) in [4].

As for ACATTACC, the binding signal in [3] was 10.7 upbm affinity estimate (log intensity, higher = more binding, comparable within an allelic series).

In the case of ATGAATTG, the binding signal in [3] was 11 upbm affinity estimate (log intensity, higher = more binding, comparable within an allelic series).

Consider ATAACAAG, for which the binding signal in assay [3] was 10.9 upbm affinity estimate (log intensity, higher = more binding, comparable within an allelic series).

As to CGGATAAC, the binding signal in assay [3] was 9.46 upbm affinity estimate (log intensity, higher = more binding, comparable within an allelic series).

ATCTAAAC: in assay [3], the binding signal is 9.7 upbm affinity estimate (log intensity, higher = more binding, comparable within an allelic series).
